Assay results: PubChem BioAssay (Tox21)
Records with an inconclusive call do not appear. Activity calls are given as the source filed them. Unless noted, calls come from the whole dose curve; as a rule, active = well fitted curve in the direction sought with a large enough effect in the repeat runs; inconclusive = weak or mixed curves; inactive = no such curve, though single readings can be large; an effect the other way counts as inactive or inconclusive.

Legend:
[1] = A CellTox Green Cytotoxicity Assay to monitor cytotoxicity in HepG2 cells - 0 hour (AID 1224882); note: nearly all actives have a fitted effect of over 35% in size
In short: (§1)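 Cytotoxicity was tracked as dead-cell DNA fluorescence in HepG2 cells treated with test compounds at 37 C; each time-point value comes from one kinetic series spanning 0, 8, 16, 24, 32 and 40 h.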

[2] = A CellTox Green Cytotoxicity Assay to monitor cytotoxicity in HEK293 cells - 8 hour (AID 1224884); note: nearly all actives have a fitted effect of over 35% in size; note: potency is the fitted concentration of half-maximal effect
In short: (§2)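 Real-time, in one plate: 600 HEK293 cells/well with dead-cell DNA dye, pinned compound after 5 h, 37 C incubation over 40 h; viable cells give no appreciable fluorescence.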

[3] = qHTS RealTime-Glo MT Cell Viability Assay in HepG2 cells - 0 hour (AID 1224889); note: nearly all actives have a fitted effect of over 50% in size
In short: (§3)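 Tox21 10K library screened in qHTS format on HepG2 cells carrying RealTime-Glo reagents. Compounds were added after a 5 h preincubation, and the luminescent signal from continuous culture was measured repeatedly during 40 h treatment.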

[4] = qHTS assay to identify small molecule antagonists of the estrogen receptor alpha (ER-alpha) signaling pathway using the BG1 cell line in the presence of 0.1 nM 17-beta-estradiol - cell viability counter screen (AID 1259241); note: nearly all actives have a fitted effect of over 40% in size
In short: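 The cell line endogenously expresses full-length ER-alpha and carries four EREs driving luciferase. Cells are cultured 5 days hormone-free, treated 22 hr with compounds and 0.1 nM estradiol, then viability is read by fluorescence.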

[5] = target: Androgen receptor (Homo sapiens) (UniProt P10275); assay: qHTS assay to identify small molecule antagonists of the androgen receptor (AR) signaling pathway using the MDA cell line in the presence of 0.5 nM R1881 (AID 1259243); note: nearly all actives have a fitted effect of over 50% in size; note: potency is the fitted concentration of half-maximal effect
In short: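 Luminescence from an AR/GR-responsive MMTV-luciferase construct in MDA-kb2 breast carcinoma cells, read 30 min after ONE-Glo, following 16 hr co-treatment with compounds and 0.5 nM R1881.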

[6] = target: Estrogen receptor (Homo sapiens) (UniProt P03372); assay: qHTS assay to identify small molecule antagonists of the estrogen receptor alpha (ER-alpha) signaling pathway using the BG1 cell line in the presence of 0.1 nM 17-beta-estradiol (AID 1259244); note: nearly all actives have a fitted effect of over 50% in size; note: potency is the fitted concentration of half-maximal effect
In short: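 Luciferase signal from VM7Luc4E2 ERE-reporter cells, co-dosed with test compound and 0.1 nM final 17beta-estradiol for 22 h, read with ONE-Glo.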

[7] = qHTS assay to identify small molecule HDAC inhibitors (AID 1259364); note: potency is the fitted concentration of half-maximal effect;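 note: wild-type HCT-116 cells with endogenous class I/II HDAC activity; nearly all actives have a fitted effect of over 45% in size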
In short: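 HCT-116 wt cells, 1,500/well, overnight attach. Compounds (DMSO) 2 h, 37 °C. HDAC-Glo I/II, 30 min RT. Luminescence.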

[8] = qHTS assay to identify small molecule HDAC inhibitors - cell viability counter screen (AID 1259365); note: series mostly up to about 92 µM; nearly all actives have a fitted effect of over 50% in size
In short: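 Viability readout: CellTiter-Glo luminescence. Wild-type HCT-116 cells, 2hr compound treatment following overnight attachment at 37 C.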

[9] = qHTS assay to identify small molecule agonists of the sonic hedgehog signaling (Shh) pathway (AID 1259368; calls by dose curve;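 note: NIH/3T3-derived 3T3Gli1-Luc cells carrying a stable Gli1-driven firefly luciferase reporter; series mostly up to about 92 µM; nearly all actives have a fitted effect of over 15% in size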)
In short: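 Following a 24 hr incubation with DMSO-dissolved compounds at 37 C, 5% CO2, Gli1-Luc NIH/3T3-derived cells received luciferase reagent for 30 min at room temperature prior to luminescence measurement.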

[10] = A CellTox Green Cytotoxicity Assay to monitor cytotoxicity in HepG2 cells - 32 hour (AID 1224883); note: nearly all actives have a fitted effect of over 50% in size; note: potency is the fitted concentration of half-maximal effect
In short: as §1

[11] = qHTS RealTime-Glo MT Cell Viability Assay in HepG2 cells - 16 hour (AID 1224885); note: nearly all actives have a fitted effect of over 50% in size
In short: as §3

[12] = A CellTox Green Cytotoxicity Assay to monitor cytotoxicity in HEK293 cells - 16 hour (AID 1224888); note: nearly all actives have a fitted effect of over 35% in size; note: potency is the fitted concentration of half-maximal effect
In short: as §2

[13] = A CellTox Green Cytotoxicity Assay to monitor cytotoxicity in HepG2 cells - 8 hour (AID 1224890); note: nearly all actives have a fitted effect of over 45% in size; note: potency is the fitted concentration of half-maximal effect
In short: as §1

[14] = qHTS assay to identify small molecule antagonists of the androgen receptor (AR) signaling pathway using the MDA cell line in the presence of 0.5 nM R1881 - cell viability counter screen (AID 1259242); note: nearly all actives have a fitted effect of over 45% in size
In short: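 Cells seeded at 3,000/well and allowed 5 hr at 37C, 0% CO2 before compound transfer and R1881 (0.5 nM final) addition; 16 hr later, live-cell protease fluorescence indicated cytotoxicity.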

[15] = qHTS assay to identify small molecule agonists of the sonic hedgehog signaling (Shh) pathway - cell viability counter screen (AID 1259366); note: nearly all actives have a fitted effect of over 50% in size; note: potency is the fitted concentration of half-maximal effect
In short: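 Viability measured fluorometrically (CellTiter-Fluor, 1hr, 37C) in 3T3 Gli1-Luc reporter cells after 23hr compound exposure within a 24hr incubation at 37C/5% CO2.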

[16] = qHTS RealTime-Glo MT Cell Viability Assay in HEK293 cells - 24 hour (AID 1224886); note: nearly all actives have a fitted effect of over 50% in size; note: potency is the fitted concentration of half-maximal effect
In short: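 Luminescence generated by NanoLuc from substrate produced by living HEK293 cells served as the viability signal. Each value reflects the reading at its stated time point during continuous 40 h compound exposure at 37 C.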

[17] = qHTS RealTime-Glo MT Cell Viability Assay in HEK293 cells - 8 hour (AID 1224887); note: nearly all actives have a fitted effect of over 50% in size; note: potency is the fitted concentration of half-maximal effect
In short: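 Kinetic, non-lysing viability readout. Seed HEK293 (600/well) with reagent, incubate 5 h at 37 C/5% CO2, pin 23 nL compound in DMSO, incubate at 37 C, read luminescence at 0, 8, 16, 24, 32, 40 h.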

[18] = qHTS assay to identify small molecule phospholipidosis (PLD) inducers (AID 1259344; active = well fitted curve in the direction sought with a large enough effect; an effect the other way counts as inactive or inconclusive; note: potency is the fitted concentration of half-maximal effect)
In short: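 Read-out is LipidTOX Red fluorescence (ex 595/em 615) imaged in HepG2 cells after 24 h compound exposure at 37 C, with Hoechst nuclear counterstain (ex 352/em 461) allowing per-cell normalisation.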

[19] = qHTS assay to identify small molecule antagonists of the sonic hedgehog signaling (Shh) pathway - cell viability counter screen (AID 1259367); note: nearly all actives have a fitted effect of over 55% in size; note: potency is the fitted concentration of half-maximal effect
In short: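 Fluorescence read-out (CellTiter-Fluor, 1 hr at 37C) taken after 23 hr compound treatment of 3T3 Gli1-Luc cells stimulated with conditioned medium. Cells were seeded at 2,000 per well and pre-incubated 4 hr.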

[20] = A CellTox Green Cytotoxicity Assay to monitor cytotoxicity in HEK293 cells - 32 hour (AID 1224881); note: nearly all actives have a fitted effect of over 40% in size; note: potency is the fitted concentration of half-maximal effect
In short: as §2

Measured: Potency

Sequence of Estrogen receptor (Homo sapiens) (P03372 whole entry, looked up): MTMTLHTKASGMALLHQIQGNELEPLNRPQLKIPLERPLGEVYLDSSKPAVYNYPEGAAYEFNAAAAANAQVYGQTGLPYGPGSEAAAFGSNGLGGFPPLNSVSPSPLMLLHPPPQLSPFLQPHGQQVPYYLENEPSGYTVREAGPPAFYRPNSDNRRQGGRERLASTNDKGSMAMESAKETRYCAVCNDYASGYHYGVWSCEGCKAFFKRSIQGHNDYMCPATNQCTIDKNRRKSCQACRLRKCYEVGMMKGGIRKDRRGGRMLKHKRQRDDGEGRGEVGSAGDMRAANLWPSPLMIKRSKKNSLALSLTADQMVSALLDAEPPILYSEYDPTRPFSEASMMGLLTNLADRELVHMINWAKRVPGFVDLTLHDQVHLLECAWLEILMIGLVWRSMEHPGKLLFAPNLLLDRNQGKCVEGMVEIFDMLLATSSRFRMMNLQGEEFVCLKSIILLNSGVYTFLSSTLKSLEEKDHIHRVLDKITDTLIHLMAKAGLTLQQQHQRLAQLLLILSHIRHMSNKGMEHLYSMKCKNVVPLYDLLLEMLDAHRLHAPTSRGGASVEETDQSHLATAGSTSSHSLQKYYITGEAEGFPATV
Sequence of Androgen receptor (Homo sapiens) (P10275 whole entry, looked up): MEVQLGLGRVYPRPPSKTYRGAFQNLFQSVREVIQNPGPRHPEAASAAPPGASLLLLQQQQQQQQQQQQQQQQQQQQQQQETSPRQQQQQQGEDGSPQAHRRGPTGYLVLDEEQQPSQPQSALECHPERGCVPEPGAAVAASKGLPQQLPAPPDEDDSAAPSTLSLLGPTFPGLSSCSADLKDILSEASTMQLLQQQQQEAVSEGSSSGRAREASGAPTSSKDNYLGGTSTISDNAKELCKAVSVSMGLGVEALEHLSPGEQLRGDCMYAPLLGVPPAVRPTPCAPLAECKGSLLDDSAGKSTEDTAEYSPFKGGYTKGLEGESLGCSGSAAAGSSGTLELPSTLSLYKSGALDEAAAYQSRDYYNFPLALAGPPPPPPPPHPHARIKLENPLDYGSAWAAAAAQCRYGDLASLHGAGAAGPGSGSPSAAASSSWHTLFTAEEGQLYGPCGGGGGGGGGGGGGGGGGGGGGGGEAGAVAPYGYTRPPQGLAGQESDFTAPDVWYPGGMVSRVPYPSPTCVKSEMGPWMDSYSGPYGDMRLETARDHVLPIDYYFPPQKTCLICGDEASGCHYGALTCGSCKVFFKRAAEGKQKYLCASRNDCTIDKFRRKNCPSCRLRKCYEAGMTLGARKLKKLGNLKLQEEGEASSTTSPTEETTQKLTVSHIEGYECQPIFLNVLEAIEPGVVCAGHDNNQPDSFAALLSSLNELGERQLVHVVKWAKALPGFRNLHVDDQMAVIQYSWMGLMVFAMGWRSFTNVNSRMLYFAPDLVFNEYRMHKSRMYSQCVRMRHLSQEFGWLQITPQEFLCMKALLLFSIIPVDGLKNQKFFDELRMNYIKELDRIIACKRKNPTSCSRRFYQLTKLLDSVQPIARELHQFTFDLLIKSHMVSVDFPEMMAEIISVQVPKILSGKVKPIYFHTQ

CN(C)[C@@H](CCOc1cccc2ccccc12)c1ccccc1
inactive: [1] | [2] | [3] | [4] | [6] | [7] | [8] | [9]
active: [5] 26.6 µM

C/C=C/C=C/COC(=O)C(C)C
active: [10] 38.9 µM
not listed: [5] | [6] | [16] | [17] | [18] | [19] | [20]
inactive: all other assays above

CC(N=C(NC#N)Nc1ccncc1)C(C)(C)C (stereo not drawn)
not listed: [5] | [6] | [20]
inactive: all other assays above

CCCCCCCCCCC[C@@H](C[C@@H]1OC(=O)[C@H]1CCCCCC)OC(=O)[C@H](CC(C)C)NC=O
active: [10] 16.9 µM | [16] 8.49 µM
not listed: [5] | [17] | [20]
inactive: all other assays above

CN(C)Cc1cc(C(C)(C)C)c(O)c(C(C)(C)C)c1
not listed: [1] | [5] | [6] | [10] | [18]
inactive: all other assays above

Clc1sc(Cl)c(Cl)c1Cl
not listed: [1] | [10] | [18] | [19]
inactive: all other assays above

Cc1cc(=O)oc2cc(O)cc(O)c12
not listed: [1] | [6] | [8] | [12] | [15] | [18] | [20]
inactive: all other assays above

CN1CCCCC1CCN1c2ccccc2Sc2ccc(S(C)=O)cc21 (stereo not drawn)
not listed: [1] | [5] | [10] | [15] | [16] | [19]
inactive: all other assays above

CC1(C)CCC[C@]2(C)[C@H]3CCO[C@]3(C)CC[C@@H]12
not listed: [2] | [5] | [6] | [12] | [18] | [20]
inactive: all other assays above

CCCc1ccc(OCC(=O)N2CCN(C(=O)COc3ccc(CCC)cc3OC)CC2)c(OC)c1
active: [10] 23.9 µM | [16] 9.52 µM | [17] 9.52 µM | [5] 26.6 µM | [6] 29.8 µM
not listed: [2] | [11] | [18] | [20]
inactive: all other assays above

Cc1ccc(O)c(O)c1
active: [15] 21.1 µM | [19] 21.1 µM
inactive: [11] | [3] | [13] | [14] | [7] | [9]

Sc1nc2ccccc2s1
inactive: [1] | [2] | [11] | [16] | [17] | [3] | [13] | [4] | [14] | [8] | [9]

C#C[C@]1(OC(C)=O)CC[C@H]2[C@@H]3CCC4=C[C@@H](OC(C)=O)CC[C@@H]4[C@H]3CC[C@@]21C
active: [16] 21.3 µM | [18] 10 µM
not listed: [5] | [6] | [17] | [20]
inactive: all other assays above

Cc1cc(C)c(/C=C2\C(=O)Nc3ccccc32)[nH]1
active: [20] 10.7 µM | [2] 16.9 µM | [12] 10.7 µM | [13] 19 µM | [5] 13.3 µM
not listed: [1] | [4] | [7] | [10]
inactive: all other assays above

C=C(C)C(=O)OCCCCCCCCCC
active: [19] 54.9 µM
not listed: [4] | [5] | [6] | [10] | [12] | [15] | [18] | [20]
inactive: all other assays above

C=CC(=O)OCCOC(=O)C=C
active: [16] 43.6 µM
not listed: [5] | [15] | [18] | [20]
inactive: all other assays above

O=C1C(c2[nH]c3ccc(S(=O)(=O)O)cc3c2O)=Nc2ccc(S(=O)(=O)O)cc21
active: [7] 54.5 µM
not listed: [1] | [2] | [5] | [6] | [8]
inactive: all other assays above

Nc1ccc(C(=O)O)c(O)c1
not listed: [1] | [6] | [10] | [13]
inactive: all other assays above

C[Si](Cl)(c1ccccc1)c1ccccc1
not listed: [5] | [16] | [17] | [18] | [19] | [20]
inactive: all other assays above

CC1(C)[C@@H](O)CC[C@]2(C)[C@H]3C(=O)C=C4[C@@H]5C[C@@](C)(C(=O)O)CC[C@]5(C)CC[C@@]4(C)[C@]3(C)CC[C@@H]12
not listed: [1] | [10] | [15] | [19]
inactive: all other assays above

OC/C=C/CO
not listed: [1] | [5] | [10] | [18]
inactive: all other assays above

Oc1cc(Cl)cc(Cl)c1Cl
active: [20] 50.2 µM
inactive: [11] | [3] | [13] | [4] | [14] | [7] | [8] | [15] | [19] | [9]

Cl[Si](Cl)(c1ccccc1)c1ccccc1
not listed: [2] | [5] | [10] | [12] | [18] | [19] | [20]
inactive: all other assays above

CC(C)=CCNc1ncnc2c1ncn2[C@@H]1O[C@H](CO)[C@@H](O)[C@H]1O
active: [15] 13.3 µM
not listed: [1] | [6] | [10] | [13] | [18] | [19]
inactive: all other assays above
